Screens as filed in PubChem.
Sampled rows, rich in hits. Any-hit rate of the full collection: about 2.4%.
TMEM16A inh: TMEM16A chloride channel inhibitors, primary screen, cell-based, HTS; AID 588511, 2011; HEK293 TMEM16A/YFP iodide influx fluorescence, ionomycin; actives 1.2% (n = 310,000); normalized B-score (activity score, 25-100; higher = stronger inhibition) at 10 µM;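 active means ratio plate-corrected score three or more library SD toward inhibition, starting fluorescence score within five deviations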;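 further: score derived from kinetic fluorescence span divided by baseline fluorescence per well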
Target sequence (Q8BHY3 whole entry, looked up): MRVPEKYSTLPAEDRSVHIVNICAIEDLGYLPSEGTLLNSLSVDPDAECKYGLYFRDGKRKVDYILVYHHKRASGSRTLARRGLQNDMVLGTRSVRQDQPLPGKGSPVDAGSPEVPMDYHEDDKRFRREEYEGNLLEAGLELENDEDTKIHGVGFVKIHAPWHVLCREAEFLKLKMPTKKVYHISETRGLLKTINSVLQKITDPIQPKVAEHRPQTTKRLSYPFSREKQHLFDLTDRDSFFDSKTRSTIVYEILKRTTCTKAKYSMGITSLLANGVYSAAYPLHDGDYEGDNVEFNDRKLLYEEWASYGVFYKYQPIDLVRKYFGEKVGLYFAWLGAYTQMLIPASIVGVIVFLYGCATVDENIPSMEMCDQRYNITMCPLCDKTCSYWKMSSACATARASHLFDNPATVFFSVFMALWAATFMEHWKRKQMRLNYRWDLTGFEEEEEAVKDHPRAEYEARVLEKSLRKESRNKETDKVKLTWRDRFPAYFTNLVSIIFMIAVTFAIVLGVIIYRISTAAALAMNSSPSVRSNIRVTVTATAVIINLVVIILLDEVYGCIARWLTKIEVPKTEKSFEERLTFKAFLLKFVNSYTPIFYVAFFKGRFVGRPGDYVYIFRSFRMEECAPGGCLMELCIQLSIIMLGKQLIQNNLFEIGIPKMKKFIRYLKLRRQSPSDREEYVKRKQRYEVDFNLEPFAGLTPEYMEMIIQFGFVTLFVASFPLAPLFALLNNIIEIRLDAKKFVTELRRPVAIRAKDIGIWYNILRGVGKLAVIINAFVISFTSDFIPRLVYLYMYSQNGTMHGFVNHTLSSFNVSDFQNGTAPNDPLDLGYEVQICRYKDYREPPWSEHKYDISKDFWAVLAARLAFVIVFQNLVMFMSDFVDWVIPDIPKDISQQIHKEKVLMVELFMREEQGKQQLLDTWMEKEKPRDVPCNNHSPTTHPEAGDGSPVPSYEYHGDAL
TMEM16A act: TMEM16A chloride channel activators or potentiators, primary screen, cell-based, HTS | Anoctamin-1 (Mus musculus), Q8BHY3 | HEK293 TMEM16A/YFP-H148Q/I152L, iodide quench fluorescence; active compounds read low | B-score at 10 µM | actives 0.3% (n = 340,000);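 active means fluorescence-ratio B-score plate-corrected deviation score at least 3 library SD below zero, with starting fluorescence score within 5 deviations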;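 further: channel opened by trigger with iodide after compound preincubation; score built on the fluorescence ratio of max minus min over baseline; more negative score means more quench and so TMEM16A activation or potentiation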
CHT allo act: CHT positive allosteric modulators, primary screen, cell-based, membrane potential dye, choline EC20 | High affinity choline transporter 1 (Homo sapiens), Q9GZV3 | CHT-expressing cells; active compounds read high; LV-AA mutant CHT in HEK293 cells | B-score at 10 µM | actives 0.49% (n = 310,000);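 active means initial fluorescence not abnormally high and integrated response B-score, plate-corrected, over 3 SD above library mean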
CHT block: inhibitors of human choline transporter CHT; High affinity choline transporter 1 (Homo sapiens), Q9GZV3; CHT-expressing cells, membrane potential dye, choline response; active compounds read low; AID 488975, 2010; B-score at 10 µM; actives 0.86% (n = 310,000);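 active means B-score over 3 SD under the library average, and starting fluorescence ratio not unusually high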;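 further: choline stimulus applied at its EC90 after an EC20 pre-addition; B-score computed on integrated fluorescence ratio after choline addition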
* hit, by the source's call; i = inactive; nt = no result shown.

SMILES	TMEM16A inh	TMEM16A act	CHT allo act	CHT block
C[C@H](NC(=O)c1ccccc1Cl)C(=O)NCCc1ccc(S(N)(=O)=O)cc1	i	i	i	i
CCCOc1cccc(-c2cc(C(=O)N/N=C/c3cccnc3)c3ccccc3n2)c1	25*	i	i	i
Cn1c(=O)n(CCc2ccccc2)c(=O)c2c1nc1n2CCCN1CCc1ccccc1	i	i	i	i
CCOC(=O)c1nc(C)nc(Sc2n[nH]c(-c3ccc(C(C)(C)C)cc3)n2)c1C	i	i	i	i
O=C(C1CCN(S(=O)(=O)c2cccc3nsnc23)CC1)N1CCN(c2ccccc2F)CC1	i	i	i	i
O=C(NC(=S)Nc1ccc(-c2ccc(CO)o2)cc1)c1cccs1	100*	i	i	i
Cc1ccc(S(=O)(=O)n2nccc2-c2c(-c3ccc(Cl)cc3)noc2C)cc1	i	-4.86*	i	i
CC(C)(C)NC(=O)NC(=O)CN1CCN(c2ncc(C(F)(F)F)cc2Cl)CC1	25*	i	i	i
CCN(Cc1nc(-c2ccccc2)no1)C(=O)c1ccco1	i	i	i	i
C=CCn1c(=N)c(C#N)cc2c(=O)n3ccccc3nc21	i	i	i	i
Cc1cccc(OCc2nnc(SC(C)C(=O)Nc3ccc(N4CCOCC4)cc3)o2)c1 (stereo not given)	nt	i	nt	nt
CC(=O)N(c1ccccc1)C(C)c1nc(C#N)c(C#N)nc1C (stereo not given)	i	i	i	i
COCCNC(=O)/C(C#N)=C/c1c(N2CCCCCC2)nc2c(C)cccn2c1=O	i	i	i	i
CCOC(=O)NC(=O)C(=CNc1ccc(C)cc1)C(=O)NC(=O)OCC	i	i	i	i
CC(OC(=O)CCCNC(=O)c1ccc(Cl)cc1)C(=O)N(C)Cc1ccccc1 (stereo not given)	i	i	i	i
CCc1cc(C(=O)Nc2ccc(OC)nc2)sc1C	i	-5.06*	i	i
CCOc1ccc(Nc2ccc([N+](=O)[O-])c3nonc23)cc1	100*	i	i	i
CC1C/C(=N\NC(=S)NC(C)C)CC(C)(C)C1 (stereo not given)	i	i	i	i
O=C1CC(C(=O)Nc2ccc(F)c(Cl)c2)N=C(N2CCCCC2)N1 (stereo not given)	i	i	i	i
CCCOc1ccc(CCCN=C(N)N)cc1Cl	i	i	i	i
Cc1cc(NC(=O)Cc2ccccc2)c2ccccc2n1	25*	i	i	i
COc1cc(/C=N/NC(=O)C(=O)/C=C2\NC3(CCCC3)Cc3ccccc32)ccc1O	i	i	i	i
Cc1cccc(-c2ncc(CN3CCN(C4CCCC4)C(CCO)C3)cn2)c1 (stereo not given)	i	i	i	i
Cn1c(O)c(/C=N/NC(=O)c2cc3ccccc3cc2O)c2ccccc21	i	i	i	i
CCn1c(=O)n(-c2ccc(Cl)cc2)c(=O)c2c3c(sc21)COC(C)(C)C3	i	i	i	i
SMILES	TMEM16A inh	TMEM16A act	CHT allo act	CHT block
CC1(C)Cc2ccccc2-c2n[nH]c(=S)n21	i	i	i	i
CC1(C)Cc2c(C#N)c(N3CCCC3)nc(-c3ccco3)c2CO1	i	i	i	i
COCCn1c(-c2cccs2)csc1=Nc1cccnc1	i	i	i	i
CC1=NOC(=O)/C1=C\c1ccc(-c2cc(Cl)ccc2Cl)o1	i	-5.4*	i	i
CCCCNC(=O)c1ccc(NC(=O)CC2SC(N3CCCC3)=NC2=O)cc1 (stereo not given)	nt	-26*	nt	nt
O=C(CSc1nnc(Cn2nnc3ccccc32)o1)N(Cc1ccc(F)cc1)c1ccccc1	25*	i	i	i
O=C(O)c1cc(-n2nnnc2SCc2ccc([N+](=O)[O-])cc2)ccc1Cl	i	i	i	i
O=C(CNC(=O)c1ccccc1)NCCCSc1ccccc1	nt	i	nt	nt
CCOc1ccc(S(=O)(=O)NC(Cc2c[nH]c3ccccc23)C(=O)O)cc1 (stereo not given)	i	i	i	i
Cc1c(C(=O)N2CCCCCC2)c(S(=O)(=O)Nc2cccc(F)c2)c(C)n1C	i	i	i	i
CC(C(=O)NCc1ccco1)n1cc(C(=O)c2ccco2)c2ccccc21 (stereo not given)	i	i	i	i
CC1(C)CC[C@]2(C(=O)O[C@@H]3OC(CO)[C@@H](O)[C@H](O)[C@H]3O)CC[C@]3(C)C(=CCC4[C@@]5(C)CC[C@H](O[C@@H]6OC(C(=O)O)[C@@H](O)[C@H](O)[C@H]6O)C(C)(C)C5CC[C@]43C)[C@@H]2C1 (stereo not given in full)	nt	-8.82*	nt	nt
Cc1cc(CSC(=N)N)c(CSC(=N)N)cc1C	i	i	11.8*	i
CCCc1[nH]n(-c2ccc([N+](=O)[O-])cc2)c(=O)c1C=NCCN1CCNCC1	i	nt	6.78*	i
N#CC1=C(N)SC(N)=C(C#N)C1c1ccnc2ccccc12	i	-27.9*	i	i
Cc1nc2ccc(NC(=O)/C=C/C(=O)O)cc2nc1C	i	i	i	i
O=C(O)c1ccc(Cl)cc1Nc1nc2cc(Cl)ccc2o1	25*	i	i	i
CC(=O)Nc1ccccc1-c1nc2ccccc2nc1OCC(=O)c1ccc(Cl)cc1	i	i	i	i
CC(NC(=O)Cc1ccc(-c2ccccc2)cc1)c1ccccc1 (stereo not given)	i	-17.6*	i	i
CC(C)COc1ccc(CSCCNC(=S)Nc2ccccc2)cc1	100*	i	i	i
CC1Sc2ccc(S(=O)(=O)N3CCC(C(=O)Nc4cccc(Cl)c4)CC3)cc2NC1=O (stereo not given)	25*	i	i	i
Cn1c(=O)c(/C=C/c2ccc(F)cc2)nc2ccccc21	nt	-7*	nt	nt
CCn1nc(C(=O)NCC2COc3ccccc3O2)c2ccccc2c1=O (stereo not given)	nt	i	nt	nt
Cc1ccc(-c2nc3c(c(=O)[nH]c(=O)n3CC(C)C)n2CC(C)C)cc1[N+](=O)[O-]	i	-4.57*	i	i
CCOC(=O)/C=C/S(=O)(=O)c1ccc(NC(C)=O)cc1	i	i	i	-5.46*
SMILES	TMEM16A inh	TMEM16A act	CHT allo act	CHT block
COc1ccc(/C=C2\SC(=S)N(NC(=O)c3ccncc3)C2=O)cc1OC	i	nt	i	-7.99*
CN(C(=O)COC(=O)c1ccc2[nH]c3c(c2c1)CCCC3)C1CCS(=O)(=O)C1 (stereo not given)	i	i	i	i
CSc1nnc(N2C(=O)C(O)=C(C(=O)c3ccc(C)o3)C2c2ccc(C)cc2)s1 (stereo not given)	i	-4.8*	i	i
CC(=O)N1CCCc2cc(S(=O)(=O)N3CCCC(C(=O)N4CCN(c5ccccc5)CC4)C3)ccc21 (stereo not given)	i	i	i	i
O=C(COc1cccc2ccccc12)Nc1ccc(Cl)cc1C(=O)O	100*	i	i	-7.31*
Cc1ccc(NS(=O)(=O)c2ccc(C(=O)N3CCN(c4ncccn4)CC3)cc2)cc1	25*	i	i	i
CCN(CC(=O)Nc1c(F)cccc1F)C(=O)CSc1nc(C)cc(C)n1	i	i	i	i
O=c1c(Cl)c(Cl)cnn1Cc1nnc(-c2ccccc2Br)o1	nt	-13.3*	nt	nt
CCCCCCOC1(c2ccccc2)OC(=O)c2ccccc21 (stereo not given)	25*	i	i	i
